Laboratory results from PubChem BioAssay AID434973 (Sanford-Burnham Center for Chemical Genomics, 2010).
Out of some 330,000 compounds screened, about 4,900 (1.5%) were called active. The sample holds actives, similar compounds and a random draw of the others, so the mix is not that of the screen. Values without a mark were called inactive.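 Rule for the calls: active = inhibition above about 50% at the single test dose (limit read from the data); inactive = the rest.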 Non-standard residues stand in square brackets, D forms with d. Residues, ends and D or L forms follow the SMILES beside them. ξ: configuration not given here. *: point of attachment. Cbz = O=C(OCc1ccccc1)*; ξL = CC(C)CC(N)C(=O)O; ξP = O=C(O)C1CCCN1

The compounds below were run against Sentrin-specific protease 7 (Homo sapiens) (UniProt Q9BQF6) (assay: SENP7 protease inhibitors, primary screen, biochemical, luminescence, uHTS (AID 434973;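 note: plate controls were DMSO with enzyme for no effect and no enzyme buffer wells for full effect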)). Settings: recombinant SENP7, Z-RLRGG-aminoluciferin luminescence, 40 min; at 5 µM; active compounds read high.

| SMILES | inhibition |
| --- | --- |
| Cc1ccc2nc(N3CCN(C(=O)c4ccco4)CC3)sc2c1 | -7.97% |
| O=C(Nc1cccc2ccccc12)c1onc2c1CCCC2 | 64.8% (active) |
| O=C(Nc1cccc(-c2nnc(-c3ccccc3)o2)c1)C1CCCO1 (stereo not drawn) | 1.95% |
| CC(Sc1sc(=S)sc1SC(C)C(=O)O)C(=O)O (stereo not drawn) | -0.431% |
| COc1ccc(Cc2nnc(SCC(=O)c3cccc([N+](=O)[O-])c3)n2C)cc1 | 73.6% (active) |
| CCCn1c(=O)c2c(C(F)(F)F)cc(-c3cccs3)nc2n(CCC)c1=O | 3.7% |
| O=C(Nc1nnc(-c2ccccc2)o1)c1cccc(S(=O)(=O)N2CCOCC2)c1 | -5.26% |
| CC(C)(C)c1cc[n+](-c2[nH]c(=O)sc2/C=N/N=C(\[O-])c2ccccc2)cc1 | 1.22% |
| CCN1C(=O)c2cccc3c(N)ccc1c23 | 95.9% (active) |
| Cc1c(Cl)c([N+](=O)[O-])nn1Cc1ccc(C(=O)N/N=C\c2cc(Cl)ccc2O)o1 | 10.1% |
| O=C(Nc1ccc2c(c1)CCC2)c1ccc(Br)s1 | 69.4% (active) |
| O=C(NCCC(=O)N1O[C@@H]2C=C[C@H]1C2)OCC1c2ccccc2-c2ccccc21 | 3.86% |
| c1ccc(-n2nc3ccccc3n2)cc1 | 1.86% |
| O=C(Oc1ccc([N+](=O)[O-])cc1)c1ccc2ccccc2n1 | -9.28% |
| O=C(CCN1CCCCC1)N=Nc1c(O)[nH]c2ccccc12 | -5.94% |
| CCCC(=O)N(CCN1CCOCC1)c1nc2ccc(OCC)cc2s1 | 28.1% |
| Cc1nc(-c2ccccc2)sc1C1(C)CC(c2cccnc2)=NO1 (stereo not drawn) | -12.6% |
| CCCc1cc(C(=O)Nc2ccc(Cl)cn2)cs1 | 76.6% (active) |
| O=[N+]([O-])c1ccccc1N/N=C1\CCc2ccccc21 | 54% (active) |
| CC1CC(c2ccccc2)n2nc(NC(=O)c3cccs3)nc2N1 (stereo not drawn) | -9.29% |
| O=C(CCC(=O)c1cccs1)Nc1nc2ccccc2s1 | 1.54% |
| CC(=C/c1ccccc1)/C=N/NC(=O)c1cc(C)oc1C | 73% (active) |
| COc1ccccc1N1CCN(C(=O)C(=O)N/N=C/c2ccccc2F)CC1 | -1.74% |
| Cc1cc(=O)n2[nH]c(-c3cccc(Cl)c3)cc2n1 | 1.33% |

| SMILES | inhibition |
| --- | --- |
| O=C(N/N=C/c1ccc(OC(=O)c2ccccc2Cl)cc1)c1ccc(O)cc1 | 4.1% |
| CCC1C/C(=C/c2cccs2)C(=O)/C(=C/c2cccs2)C1 (stereo not drawn) | 1.12% |
| O=C(CN1CCOC1=O)N1CCCC(Nc2ccc(F)c(F)c2)C1 (stereo not drawn) | 1.33% |
| Cc1cc(NC(=O)C(C)N2C(=O)c3ccccc3S2(=O)=O)no1 (stereo not drawn) | 3.21% |
| Nc1nonc1-n1nnc(C(=O)N/N=C/c2ccc(Cl)cc2)c1-c1ccc2c(c1)OCO2 | -3.14% |
| Fc1ccc2nc(Nc3nc4c(s3)CCCC4)sc2c1 | 9.46% |
| O=C(COC(=O)c1ccc2ncsc2c1)Nc1ccc(Cl)cc1 | -7.82% |
| O=C(c1cccc([N+](=O)[O-])c1)N1CCN(C(=O)c2ccco2)CC1 | 3.1% |
| O=C(c1ccc(F)cc1)n1c(=S)nc2ccccn21 | 96.3% (active) |
| C1=C(CCNc2ncnc3c2cnn3-c2ccccc2)CCCC1 | 56.6% (active) |
| CC(C)CC(NC(=O)C1CCCN1C(=O)[C@@H](C)NC(=O)OCc1ccccc1)C(=O)NCC(N)=O (stereo partly drawn) (Cbz-[dA][ξP][ξL]G-NH2) | 8.74% |
| COC(=O)c1ccc(-n2cnc3ccccc32)nc1 | -0.937% |
| COc1ccc(/C=C2\CCc3ccccc3C2=O)c(OC)c1OC | -0.625% |
| CCN(C(=O)COC(=O)c1c(C)nn(-c2ccccc2)c1Cl)c1c(N)n(Cc2ccccc2)c(=O)[nH]c1=O | 2.84% |
| Cc1ccccc1CSc1nnc(CCCCCNC(=O)OC(C)(C)C)o1 | 8.18% |
| O=C(c1ccc(S(=O)(=O)c2ccccc2)cc1)N1CCCCCC1 | 3.58% |
| O=[N+]([O-])c1ccc(N/N=C2/CCCCC2c2ccccn2)c([N+](=O)[O-])c1 (stereo not drawn) | -1.83% |
| Cc1cccc(N(CC(=O)N=Nc2c(O)[nH]c3ccccc23)S(C)(=O)=O)c1C | 5.39% |
| C/C(=N\NC(=O)c1ccc(C)cc1)C1C(=O)c2ccccc2C1=O | 77.1% (active) |
| O=C(CCNC(=O)C1CCN(S(=O)(=O)c2ccccc2)CC1)NC1CC1 | -2.25% |
| COc1ccc2oc(-c3cccc(NC(=O)CSc4ccc(Cl)cc4)c3)nc2c1 | -4.24% |
| CCCCNC(=O)OC(C)CNC(=O)OC (stereo not drawn) | -1.91% |
| CC(C)n1c(COc2ccccc2)nc2ccccc21 | 15% |
| Cc1cc2oc(=O)cc(CN(C)Cc3ccc(OC(F)F)cc3)c2cc1Cl | 5.95% |
